Most compounds without a hit are left out; they make up all but 4.7% or so of the library.
rCAG binder = r(CAG) repeat RNA binding; TO-PRO-1 dye displacement fluorescence; 1.3% of 370,000 active; inhibition, % at 3 µM;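 active = inhibition above the plate cutoff, the mean of all test compounds on that plate plus 3 SD, cut at about 35% in these data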;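 also: 0% = DMSO alone and 100% = 100 µM mitoxantrone as full dye displacement; higher means more dye released from RNA so lower well fluorescence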
proKLK7 act = activates the human kallikrein-7 zymogen. 0.9% of 370,000 active. activation, % at 7 µM. P49862. purified proKLK7, EDANS-DABCYL substrate fluorescence; 100% is mature enzyme control, 0% vehicle;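 active = activation above the mean of all tested compounds plus 3 SD, computed per campaign excluding outliers beyond control limits, cut at about 13% in these data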
Target sequence (P49862 whole entry, looked up): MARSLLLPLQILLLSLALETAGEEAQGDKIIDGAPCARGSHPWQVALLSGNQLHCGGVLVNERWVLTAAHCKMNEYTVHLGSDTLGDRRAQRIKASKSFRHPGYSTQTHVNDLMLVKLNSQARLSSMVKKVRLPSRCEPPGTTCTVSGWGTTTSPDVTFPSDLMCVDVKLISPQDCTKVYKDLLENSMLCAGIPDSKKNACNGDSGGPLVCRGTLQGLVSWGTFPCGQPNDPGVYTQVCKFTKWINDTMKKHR
ADAM17 inh = ADAM17 inhibition, QFRET primary screen; recombinant ADAM17, EDANS/DABCYL FRET peptide cleavage; 0.83% of 370,000 active; AID 720648; inhibition, % at 6.95 µM;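 active = inhibition above the mean of compounds lying between control limits plus 3 SD, set per campaign, cut at about 8.5% in these data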;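 also: 0% = DMSO-only wells as the low control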
ADAM10 inh = inhibits human ADAM10; O14672; recombinant ADAM10, EDANS/DABCYL FRET peptide cleavage, 3 h; inhibition, % at 7 µM; 0.62% of 370,000 active; AID 720582;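 active = inhibition above a per-campaign cutoff equal to the mean of compounds falling between control-based bounds plus 3 SD, cut at about 20% in these data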;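 also: 0% = DMSO wells while the 100% control is not disclosed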
DSG3 Ab inh = inhibitors of pemphigus antibody binding to human desmoglein-3; P32926; 0.48% of 310,000 active; binding (percent of control), % at 10 µM; DSG3-coupled beads, scFv-anti-DSG3-GFP binding, flow cytometry; hits give low values;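 active = binding more than 3 SD below its plate's average and above zero; inconclusive = below that plate limit but binding exactly zero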;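 also: hits lower antibody fragment binding to DSG3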
MPTP block = blocks calcium-induced mitochondrial swelling. 1.4% of 360,000 active. isolated mouse mitochondria, Ca2+ swelling absorbance, 30 min. inhibition, % at 10 µM;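 active = inhibition of 50% or more, scaled per plate between neutral and stimulator controls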;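 also: 0% = DMSO wells given calcium and 100% = 1 mM EGTA wells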
proKLK7 act conf = confirmation of human kallikrein-7 zymogen activators; shares compounds with proKLK7 act; activation, % at 7 µM; purified proKLK7, EDANS-DABCYL substrate fluorescence; scaled: vehicle 0, mature enzyme 100; 68% of 3,200 active; AID 686949;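 active = activation, as change over the incubation, above the mean of all tested compounds plus 3 SD, cut at about 13% in these data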
EDANS-DABCYL int = fluorescence interference counter-screen for KLK7 activators; EDANS-DABCYL substrate fluorescence interference, no enzyme, 4 h; solvent 0%, active enzyme control 100%; shares compounds with proKLK7 act; activation, % at 7 µM; 80% of 3,200 active;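 active = activation above the all-compound mean plus 3 SD, ignoring values outside control-based bounds, cut at about 4.8% in these data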;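 also: value is the 4 h activation minus the activation read at time zero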
EDANS interf = EDANS fluorescence interference in dose response, no enzyme; EDANS-DABCYL peptide fluorescence interference; shares compounds with proKLK7 act; EC50, µM; 20% of 250 active;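 active = compounds that raise the fluorescence signal in this interference counterscreen, with EC50 at or below 10 µM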;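 also: intact quenched peptide substrate alone read at 355 nm excitation and 520 nm emission; signal is fluorescence gain from T0 to T4 after four hours at room temperature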
Active calls of the source: *; i = inactive; ? = inconclusive; . = not tested or not shown.

SMILES | rCAG binder | proKLK7 act | ADAM17 inh | ADAM10 inh | DSG3 Ab inh | MPTP block | proKLK7 act conf | EDANS-DABCYL int | others
O=C1C=CC2(O[C@H](c3ccccc3)[C@@H](c3ccccc3)O2)[C@H](Sc2ccccc2O)C1 | 13.4 | -0.6 | 3.4 | -7.2 | . | -2.6 | . | .
CN(Cc1ccccc1)C(=O)OCc1cn(Cc2ccccc2C(F)(F)F)nn1 | -2.0 | 0.0 | 1.8 | 5.0 | . | . | . | .
COC(=O)Cc1ccccc1NS(=O)(=O)c1ccc(C)cc1 | 2.1 | 0.1 | -0.7 | -3.8 | . | -1.2 | . | .
Cc1ccc(C(=O)NN2C(=O)/C(=C/c3cn(C)c4ccccc34)SC2=S)cc1 | 0.1 | -0.2 | -1.2 | -5.4 | 108.3 | 2.4 | . | .
COc1cc(C2C3=C(CCCC3=O)Nc3[nH]n(-c4ccccc4)c(=O)c32)cc(OC)c1OC (stereo not given) | 5.1 | -0.1 | -0.8 | 2.3 | 92.4 | -2.4 | . | .
CCOc1cc(/C=N/NC(=O)C2CCCC2)ccc1OC(C)C | -6.4 | 0.7 | -5.2 | 8.2 | 100.4 | 1.7 | . | .
CCc1nnc(NC(=O)CSc2nc(C)cc(C)c2C#N)s1 | -1.4 | 13.7* | -115.2 | -337.4 | 107.4 | -1.8 | 81.9* | 80.1*
COc1ccc(Nc2nnc(-c3ccc(C(N)=O)cc3)c3ccccc23)cc1 | 1.6 | 0.3 | -1.1 | -1.1 | 94.7 | 1.3 | . | .
c1ccc(CNc2nc(Oc3ccncc3)c3sccc3n2)cc1 | 0.1 | 15.2* | -218.5 | i | . | 0.3 | 10.3 | 4.9*
CC1(c2ccccn2)Nc2ccccc2-c2nc3ccccc3n21 (stereo not given) | 4.2 | 56.4* | i | i | 102.7 | -0.5 | 9.9 | 3.0
COC(=O)[C@]12C[C@H](CC(=O)NCCCN3CCCC3=O)C(=O)N(Cc3ccccc3)C1=C[C@H](C1CCCC1)O[C@@H]2C | -2.2 | -0.2 | 1.7 | -0.7 | . | . | . | .
CC(C)C(=O)N1CCC1(C)C(=O)Nc1nc2ccccc2[nH]1 (stereo not given) | -0.8 | -0.5 | -0.1 | 2.9 | . | -1.1 | . | .
CSc1ccc(/C=C/C(=O)OCC(=O)NC(C)C)cc1 | 3.2 | 21.7* | -425.6 | i | . | 10.2 | 16.6* | 17.9*
O=C(COC(=O)c1cc(Cl)ccc1O)NNC(=O)c1ccc([N+](=O)[O-])cc1 | 12.4 | 98.9* | -8.6 | -34.4 | 100.7 | -4.2 | 159.7* | 155.2*
COCCCn1cc(CN2CC(N3CCN(Cc4ccccc4F)CC3)CS2(=O)=O)nn1 (stereo not given) | 1.8 | 1.0 | 0.1 | -4.7 | . | -0.5 | . | .
CN(C)C(=O)c1cccc(-c2cnc3c(NC=O)cc(-c4ccccc4N(C)C)cn23)c1 | -74.6 | 105.1* | -37.1 | -108.6 | . | 1.1 | 216.9* | 237.1*
COc1cc(C(CC(=O)Nc2cc(C)ccn2)N2Cc3ccccc3C2=O)cc(OC)c1OC (stereo not given) | -2.3 | 0.0 | -0.4 | -3.5 | ? | 2.1 | . | .
CN(CC(=O)Nc1ccc(Cl)c(C(F)(F)F)c1)C(=O)CNC(=O)C1CCCCC1 | -0.8 | -0.2 | -0.5 | -5.4 | . | -0.9 | . | .
Cc1ccnc(NC(=S)NC(=O)c2cncc(Br)c2)c1 | -1.5 | 12.9* | -2.9 | -18.1 | 97.0 | 0.2 | 14.4* | 14.7*
Cn1cccc1C(=O)N1CCN(S(=O)(=O)c2ccc(Br)s2)CC1 | 3.6 | 0.6 | 0.4 | -3.2 | . | . | . | .
CCN(CC)Cc1c(O)ccc2c(=O)c(-c3ccc(Cl)cc3)coc12 | -1.6 | 29.0* | -301.1 | i | 101.5 | -1.0 | 33.5* | 30.9*
Cc1cccn2c(=O)c3cc(C(=O)NCC4CCCO4)c(=N)n(Cc4cccnc4)c3nc12 (stereo not given) | 2.5 | 147.8* | i | i | 111.7 | -3.0 | 48.7* | 60.1*
CCc1nn(CC(=O)NCCN2CCN(C)CC2)c(=O)c2cc3c(OC)cccc3n12 | 2.2 | 34.5* | i | i | . | -2.9 | 26.7* | 33.6*
COP(=O)(c1ccc(N(C)C)cc1)C(O)c1ccccc1 (stereo not given) | -1.8 | 29.3* | -6.6 | -11.7 | 103.3 | 0.0 | 0.3 | 0.4
C=CCn1c(=NC(=O)c2ccc(S(=O)(=O)N3CCc4ccccc4C3)cc2)sc2cc(S(N)(=O)=O)ccc21 | 26.6 | 65.8* | -45.9 | -207.2 | 101.5 | -3.5 | 70.4* | -208.4 | EDANS interf=>69.5
SMILES | rCAG binder | proKLK7 act | ADAM17 inh | ADAM10 inh | DSG3 Ab inh | MPTP block | proKLK7 act conf | EDANS-DABCYL int | others
OC(c1ccccc1)C1(c2ccccc2)CCN(Cc2ccccc2)CC1 (stereo not given) | -0.5 | -0.3 | -2.6 | 2.1 | . | . | . | .
COc1ccc([N+](=O)[O-])cc1N(CC(O)CN(CC(C)C)CC(C)C)S(=O)(=O)c1ccccc1 (stereo not given) | -2.5 | -0.3 | -0.1 | 2.2 | 101.5 | 1.7 | . | .
CCc1cc2c(=O)c(Oc3ccccc3F)c(C)oc2c(CN(C)C)c1O | 18.5 | 63.4* | i | i | . | 1.2 | 72.1* | 74.3*
NNC(=O)c1ccc(CSc2cccc3cccnc23)cc1 | 9.3 | 12.7* | -114.2 | -303.4 | 85.8 | 0.2 | 4.4 | -1.1
CC(=O)Oc1ccc(C(=O)Nc2ccccc2C(=O)Nc2cccc(C(=O)O)c2)cc1 | 7.2 | 0.3 | -0.3 | 0.6 | 97.4 | 5.2 | . | .
c1coc(-c2nc3nc4ccccc4nc3n2CC2CCCO2)c1 (stereo not given) | 5.8 | 21.6* | i | i | . | 0.3 | 8.3 | 13.3*
CCc1c(C)nc(SCC(=O)CC(=O)OC(C)C)c(C#N)c1C | -3.2 | 48.2* | -21.8 | -85.9 | 96.4 | 3.5 | 26.5* | 24.1*
CC1=CC(=O)C(C(C)C)=C/C1=N\OS(=O)(=O)c1ccccc1 | . | . | -0.3 | -1.7 | . | . | . | .
CC[C@H](C)[C@H](NC(=O)CNC(=O)COc1cc2c(c3oc(=O)cc(C)c13)CCC(C)(C)O2)C(=O)O | 10.7 | 50.2* | i | i | 93.7 | -1.3 | -0.7 | -17.7
COc1ccc(-n2nc3ccc(N)cc3n2)cc1 | 10.7 | 99.2* | -227.5 | i | 97.8 | -1.7 | 77.4* | 81.6*
Cc1[nH]nc2c1C(c1cccc(C(F)(F)F)c1)N(Cc1ccccc1)C2=O (stereo not given) | 1.3 | 0.6 | -2.0 | -14.7 | . | . | . | .
COc1ccc(Cc2c(-c3ccccc3)nc3c(C)cc(Br)cn23)c(C)c1 | 22.2 | -0.1 | -0.9 | 1.4 | . | 0.5 | . | .
Cc1ccc(-c2nc(C#N)c(NCCN3CCCCC3)o2)cc1 | -7.5 | 16.7* | -101.1 | -438.6 | 97.0 | -3.1 | 6.1 | 7.2*
CCOc1cccc(C(c2c(C)n(C)n(-c3ccccc3)c2=O)c2c(C)n(C)n(-c3ccccc3)c2=O)c1OC | -4.7 | -0.2 | -1.8 | 3.5 | 92.8 | 0.0 | . | .
COc1ccc(CNC(=O)CC2C[C@H](C(=O)N3CCOCC3)[C@@]3(C)c4[nH]c5ccccc5c4CCN3C2=O)cc1OC (stereo not given in full) | 1.5 | 0.1 | -0.8 | -3.5 | 90.2 | -0.9 | . | .
CNC(=O)c1[nH]cnc1C(=O)N[C@@H](Cc1ccccc1)C(=O)OCc1ccccc1 | -1.8 | 0.2 | 1.2 | 9.8 | 104.2 | 1.0 | . | .
Cc1ccc2nc(-c3ccc(NC(=O)CSc4nnc(-c5cc(C)[nH]n5)n4N)cc3)sc2c1 | 6.5 | 32.6* | -74.7 | -296.8 | . | . | -2.6 | -38.5

High-throughput results: PubChem BioAssay, several laboratories
